Hits are enriched below; roughly 1.2% of the tested compounds scored in any of these assays.
ugtP null kill – compounds lethal to S. aureus RN4220 ugtP deletion mutant; growth inhibition, % (concentration not given with the values); OD600 growth, 16 h; AID 1259309; 330,000 compounds, 0.54% hits; in the data active = growth inhibition above about 68%
Sa RN4220 lethal – kills Staphylococcus aureus RN4220 | S. aureus RN4220 growth, OD600, 16 h | inhibition, % (test concentration not listed) | 330,000 compounds, 0.33% hits | AID 1259311; in the data active = inhibition above about 85%
TcdB inh – TcdB glycohydrolase inhibition; 350,000 compounds, 0.24% hits; inhibition, % at 9.99 µM; TcdB glycohydrolase enzymatic assay, plate reader; AID 652162; in the data active = inhibition above about 10%
PrP 5UTR inh – suppresses PrP 5' UTR mRNA reporter expression. cell-based PrP 5' UTR mRNA reporter, plate reader. inhibition, % (no concentration beside the values). 340,000 compounds, 0.35% hits; in the data active = inhibition above about 52%
PfHsp40 yeast – rescue of PfHsp40-mediated yeast toxicity. growth rescue, % at 12.5 µM. S. cerevisiae expressing PfHsp40, growth rescue, ATP luminescence. AID 504582. 340,000 compounds, 0.68% hits; in the data active = growth rescue above about 28%, passing the limit was not always enough;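 note: yeast W303a lacking pdr1 and pdr3 grown in galactose medium; growth measured after three days at 30 °C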
Hits are given with their value; . = inactive; / = no result shown.

SMILES | ugtP null kill | Sa RN4220 lethal | TcdB inh | PrP 5UTR inh | PfHsp40 yeast
Cc1nc2ccccc2n1N=Cc1cccnc1 | . | . | / | / | /
CC(=O)N(C)C[C@@H]1Oc2ncc(C#Cc3ccccc3)cc2C(=O)N([C@@H](C)CO)C[C@@H]1C | / | / | . | / | /
O=c1cc(O)c(-c2ccc(Cl)cc2)c(Cl)[nH]1 | . | . | . | . | .
CC(C)CC#Cc1ccc2c(c1)O[C@H](CN(C)C(=O)C1CCOCC1)[C@H](C)CN([C@@H](C)CO)S2(=O)=O | / | / | . | / | /
C/C(=N/NC(=O)c1cc2ccccc2cc1O)c1ccco1 | / | / | . | . | 77
COc1cccc(C=NNc2snc(SC)c2C#N)c1O | 96 | 96 | / | / | /
Nc1nc(-c2ccc(-c3ccccc3)cc2)cs1 | . | . | . | . | .
O=C(Nc1nnc(-c2cccs2)o1)c1cccc(C(F)(F)F)c1 | 100.0 | 99.7 | . | . | .
CCCNC(=O)c1nnsc1S(=O)c1ccc(Cl)cc1 (stereo not drawn) | 100 | 98 | . | . | .
Cc1nnc(C)n1N=Cc1ccc(C(C)C)cc1 | . | . | / | / | /
Cc1ccc(OC(=O)C2c3ccccc3Oc3ccccc32)cc1C | 90.2 | . | . | . | .
COc1ccc(Cl)cc1N1C(=O)CC(N2CCc3ccccc32)C1=O (stereo not drawn) | . | . | / | . | 42.9
CC(=O)c1ccc(N2CCN(C(=O)C3(S(=O)(=O)c4ccc(Cl)cc4)CC3)CC2)cc1 | . | . | / | . | .
O=C(NCc1ccccn1)C(=O)NCC1OCCN1S(=O)(=O)c1ccc([N+](=O)[O-])cc1 (stereo not drawn) | . | . | . | . | 107
Cc1ccc(CCNc2ncnc(Cl)c2N)cc1 | . | . | . | . | 733
CCCCCCCn1c(NC(=O)CC)nc2ccccc21 | / | / | . | . | 93.1
C[C@@H]1CCCCO[C@H](CN(C)Cc2ccc3c(c2)OCO3)[C@@H](C)CN([C@@H](C)CO)C(=O)c2cc(NC(=O)C3CCCCC3)ccc2O1 | / | / | . | / | /
CC1(C)Cc2ccccc2-c2nnc(SCC(=O)Nc3nc4ccccc4s3)n21 | 97.9 | 88.3 | / | . | .
COc1ccc(CN2C(=O)C(Cc3ccccc3)Nc3ncnc(N4CCOCC4)c32)cc1 (stereo not drawn) | . | . | . | . | 45
Cc1ccc(S(=O)(=O)/C(C#N)=C/c2c(Oc3ccc(Cl)cc3)nc3c(C)cccn3c2=O)cc1 | . | . | / | / | /
CC1CN(C(C)CO)C(=O)c2cc(NC(=O)Nc3ccccc3)ccc2OC1CN(C)S(=O)(=O)c1ccc(F)cc1 (stereo not drawn) | . | . | / | / | /
Cc1nn(-c2ccccc2)c(C)c1C=NN1CCN(c2ccccn2)CC1 | . | . | / | / | /
COc1ccc2c(c1)OC[C@H]1[C@H]2N2C(=O)c3cc(OC)ccc3NC(=O)[C@@]2(C)[C@H]1c1ccccc1 | / | / | . | . | 117
CC1CCC(C(=O)NC(C(=O)NCCN2CCC(C)CC2)C(C)C)CC1 (stereo not drawn) | . | . | / | . | 46.1
CC(=O)[C@H]1[C@H](CCc2ccccc2)NC(=O)N(Cc2ccccc2)[C@@H]1C | / | / | . | . | .
SMILES | ugtP null kill | Sa RN4220 lethal | TcdB inh | PrP 5UTR inh | PfHsp40 yeast
Cc1c(C(=O)Nc2cc(F)cc(F)c2)cnn1-c1ccccc1 | . | . | . | . | .
COc1ccc(-c2cncnc2-c2ccc(OC)cc2O)cc1 | . | . | . | . | .
O=C(CCl)N1c2ccccc2Sc2c1ccc1ccccc21 | 99.6 | 93.5 | . | . | .
Cc1ccc(NS(=O)(=O)c2ccc(N3CCN(c4ccc(O)cc4)CC3)c([N+](=O)[O-])c2)c(C)c1 | . | . | . | . | 70
CSc1ccc(S(=O)(=O)NC2CCCCCC2)cc1 | . | . | / | . | 67.1
O=C(Nc1ccc(Cl)cc1)N1CCCN(c2ccc(C(F)(F)F)cc2[N+](=O)[O-])CC1 | / | / | . | . | 44.3
O=C(NCCCNC1CCCCC1)c1ccc(C=NO)nc1 | . | . | / | / | /
CC1=C(C)/C(=N\OS(=O)(=O)c2ccccc2)C=CC1=O | / | / | . | . | 637
Nc1nc(-c2ccc(Oc3ccccc3)cc2)cs1 | . | . | . | . | 185
COCCNC(=O)C[C@@H]1CC[C@@H]2[C@H](COc3ccc(NC(=O)Nc4ccccc4)cc3C(=O)N2C)O1 | / | / | . | / | /
COc1ccc(/C=N/Nc2nc3ccccc3[nH]2)cc1OC | / | / | . | . | 75
COc1ccc(OC)c(CNc2ccc3c(c2)CCC3)c1 | / | / | . | . | .
CCN1/C(=C/c2ccc3ccccc3[n+]2CCCS(=O)(=O)[O-])C=Cc2cc(C)ccc21 | . | . | . | . | .
COc1ccccc1C=NNc1cc(C)nc(N2CCOCC2)n1 | . | . | / | / | /

Screening data deposited in PubChem BioAssay by several laboratories.
